Some test systems named below: K-562 leukemia; MALME-3M melanoma; MDA-MB-231 breast; RXF 393 renal; SF-268 CNS; SF-295 CNS; SF-539 CNS; UACC-257 melanoma; M14 melanoma; HCT-15 colon; HT29 colon; SNB-75 CNS; SNB-19 CNS; U251 CNS; PC-3 prostate; SK-MEL-5 melanoma; UACC-62 melanoma; LOX IMVI melanoma; SK-MEL-28 melanoma; SK-MEL-2 melanoma.
Assay in all cases: NCI-60 one-dose screen, 48 h (100 = growth as untreated, 0 = no growth, -100 = all killed)
Common to all, as to settings: 10 µM unless noted

SMILES strings stand for the structures. About 83,000 compounds went through this panel and 20% of them were active in at least one assay; those are over-represented in the sample as a whole.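 Note: values are percent growth. 100 is the growth of untreated cells, values between 100 and 0 indicate rising inhibition; between -100 and 0 indicates cell death.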 Unmarked numbers belong to inactive results. Activity calls are given as the source filed them. The calls were made as follows: active = growth percent below 10; inactive = the rest.

On to `CCN1C(=S)N(c2ccccc2)C2NC(=O)N(/N=C/C=C/c3ccccc3OC)C21` (stereo unspecified), for which the growth in the experiment with K-562 leukemia was 59.2%; in the experiment with MALME-3M melanoma, 87.2%; in the experiment with MDA-MB-231 breast it was 71.9%; with RXF 393 renal it was 92.4%; in the experiment on SF-268 CNS it was 93.9%; with SF-295 CNS, 87.9%. For the same molecule, the growth was 86.3% in the experiment with SF-539 CNS; 102% with UACC-257 melanoma; 92.6% in the experiment with M14 melanoma; 67.6% in the experiment with HCT-15 colon; 98.8% with HT29 colon; 71.8% with SNB-75 CNS. Also, the growth with SNB-19 CNS is 87.6%; with U251 CNS, 89.4%; in the experiment on PC-3 prostate, 90.3%; in the experiment with SK-MEL-5 melanoma it was 92.4%; in the experiment with UACC-62 melanoma, 81.7%; in the experiment on LOX IMVI melanoma, 75.4%. Further, the growth in the experiment on SK-MEL-28 melanoma is 95.3%; with SK-MEL-2 melanoma it was 120%.

In the case of `O=C(CCN1C(=O)/C(=C/c2ccccc2)SC1=S)N1CCOCC1`, the growth with K-562 leukemia was 43.1%; in the experiment with MALME-3M melanoma it was 72.9%; with MDA-MB-231 breast, 75.9%; in the experiment on RXF 393 renal, 77.1%; in the experiment on SF-268 CNS it was 97.7%; in the experiment with SF-295 CNS, 98.1%. In addition, the growth was 91.8% in the experiment with SF-539 CNS; 91.4% with UACC-257 melanoma; 76.8% in the experiment on M14 melanoma; 53.7% with HCT-15 colon; 102% with HT29 colon; 92.1% in the experiment on SNB-75 CNS. Also, the growth in the experiment on SNB-19 CNS is 101%; in the experiment on U251 CNS, 99.9%; in the experiment with PC-3 prostate, 111%; in the experiment on SK-MEL-5 melanoma, 99.5%; in the experiment with UACC-62 melanoma, 78.8%; in the experiment on LOX IMVI melanoma, 0.309% (active). The figures for the growth in the experiment with SK-MEL-28 melanoma and with SK-MEL-2 melanoma were 85.6% and 112%, respectively.

In the case of `CC(=O)c1ccc(Nc2nc(SC(C)C)nc(-c3ccccc3)c2C#N)cc1`, the growth in the experiment on K-562 leukemia is 92.6%; in the experiment with MALME-3M melanoma, 112%; with MDA-MB-231 breast, 95.7%; with RXF 393 renal, 103%; in the experiment on SF-268 CNS, 91.9%; in the experiment with SF-295 CNS, 109%. The growth with SF-539 CNS was 95.5%; in the experiment on UACC-257 melanoma, 108%; in the experiment with M14 melanoma, 118%; in the experiment with HCT-15 colon, 101%; in the experiment on HT29 colon, 99.6%; in the experiment with SNB-75 CNS, 92.3%. For the same molecule, the growth with SNB-19 CNS is 87.2%; in the experiment with U251 CNS it was 89.5%; in the experiment on PC-3 prostate it was 88.1%; with SK-MEL-5 melanoma, 98.1%; in the experiment on UACC-62 melanoma it was 82.3%; in the experiment with LOX IMVI melanoma, 95.1%. Also, the figures for the growth in the experiment with SK-MEL-28 melanoma and with SK-MEL-2 melanoma were 104% and 117%, respectively.

As for `C/C(=N/NC(N)=S)c1ccc(Nc2nc(SCC(C)C)nc(-c3ccc(F)cc3)c2C#N)cc1`, the growth was 4.78% (active) in the experiment on K-562 leukemia; 24.9% in the experiment with MALME-3M melanoma; 15% with MDA-MB-231 breast; -45.4% (active) with RXF 393 renal; 25.3% in the experiment with SF-268 CNS; -69.8% (active) with SF-295 CNS. For the same molecule, the growth is -58.6% (active) in the experiment on SF-539 CNS; 63.3% in the experiment on UACC-257 melanoma; 28.3% in the experiment on M14 melanoma; 25.2% in the experiment with HCT-15 colon; 15% in the experiment on HT29 colon; 80.6% with SNB-75 CNS. Further, the growth was 15.4% in the experiment with SNB-19 CNS; -39.6% (active) in the experiment with U251 CNS; -14.5% (active) in the experiment with PC-3 prostate; 37.3% in the experiment on SK-MEL-5 melanoma; -18.4% (active) in the experiment on UACC-62 melanoma; -9.66% (active) in the experiment with SK-MEL-28 melanoma. The growth in the experiment with SK-MEL-2 melanoma is 11.1%.

As to `C=C1CC[C@H]2[C@@](C)(CCC3OC(c4ccc(OCc5cn(C6CC(OC(C)=O)C(OC(C)=O)C(COC(C)=O)O6)nn5)cc4)OC[C@]32C)[C@@H]1/C=C/C1=CCOC1=O` (stereo partly specified), the growth with K-562 leukemia is 38.8%; in the experiment with MALME-3M melanoma, 58%; with MDA-MB-231 breast it was 77.9%; in the experiment on RXF 393 renal, 103%; in the experiment on SF-268 CNS it was 90.3%; in the experiment with SF-295 CNS it was 61%. Moreover, the growth is 84.8% in the experiment on SF-539 CNS; 61.6% in the experiment on UACC-257 melanoma; 93.9% in the experiment with M14 melanoma; 77.2% with HCT-15 colon; 84.1% in the experiment with HT29 colon; 94.8% in the experiment with SNB-75 CNS. Further, the growth in the experiment with SNB-19 CNS is 88.3%; in the experiment with U251 CNS, 92.9%; with PC-3 prostate it was 62%; in the experiment on SK-MEL-5 melanoma, 0.123% (active); in the experiment with UACC-62 melanoma, 70.5%; in the experiment with SK-MEL-28 melanoma, 100%. Further, in the experiment with SK-MEL-2 melanoma, the growth was 100%.

Consider `COc1cc(/C=C/C(=O)c2ccccc2)ccc1Oc1nc(NCCO)nc(N2CCOCC2)n1`, for which the growth in the experiment on K-562 leukemia is 22.9%; in the experiment on MALME-3M melanoma, 93.7%; in the experiment on MDA-MB-231 breast, 97.1%; with RXF 393 renal it was 105%; with SF-268 CNS it was 103%; with SF-295 CNS it was 99.7%. In addition, the growth in the experiment on SF-539 CNS was 94.2%; in the experiment with UACC-257 melanoma it was 95.4%; in the experiment with M14 melanoma, 99.3%; with HCT-15 colon, 90.9%; in the experiment with HT29 colon, 105%; in the experiment with SNB-75 CNS, 99.8%. For the same molecule, the growth in the experiment with SNB-19 CNS is 97.8%; in the experiment with U251 CNS, 88.4%; in the experiment on PC-3 prostate, 84.9%; in the experiment on SK-MEL-5 melanoma, 99.3%; in the experiment with UACC-62 melanoma, 92.9%; in the experiment with SK-MEL-28 melanoma it was 107%. Besides, the growth with SK-MEL-2 melanoma was 103%.

As for `C[C@@H](Nc1c(C#N)cnc2ccc(-c3cnc(N)nc3)cc12)c1ccccc1`, the growth in the experiment on K-562 leukemia was 16.2%; in the experiment on MALME-3M melanoma it was 8.07% (active); in the experiment on MDA-MB-231 breast it was 17.9%; in the experiment on RXF 393 renal, -4.27% (active); with SF-268 CNS, 16.5%; in the experiment with SF-295 CNS, 2.02% (active). Moreover, the growth is 3.05% (active) in the experiment with SF-539 CNS; 33.5% in the experiment with UACC-257 melanoma; 21.3% in the experiment on M14 melanoma; 9.79% (active) with HCT-15 colon; 18.7% with HT29 colon; -13.2% (active) in the experiment with SNB-75 CNS. The growth in the experiment on SNB-19 CNS was 26.3%; in the experiment with U251 CNS it was 18.1%; in the experiment on PC-3 prostate it was 10%; in the experiment on SK-MEL-5 melanoma, -74.2% (active); in the experiment with UACC-62 melanoma, -9.74% (active); with LOX IMVI melanoma, 11.7%. The growth with SK-MEL-28 melanoma was 20%; in the experiment with SK-MEL-2 melanoma, -42.5% (active).

With `CCCC(=O)NC(c1ccc(N(CC)CC)cc1)c1cc(C)c2cccnc2c1O` (stereo unspecified), the growth with K-562 leukemia was 14.6%; in the experiment with MALME-3M melanoma it was 16%; in the experiment with MDA-MB-231 breast, 43.9%; with RXF 393 renal, 43.1%; in the experiment with SF-268 CNS it was 27.6%; in the experiment on SF-295 CNS, 17.6%. The growth was 11.3% in the experiment with SF-539 CNS; 24.9% in the experiment on UACC-257 melanoma; -33% (active) in the experiment with M14 melanoma; 29.5% in the experiment with HCT-15 colon; 36.4% in the experiment on HT29 colon; 60.4% in the experiment with SNB-75 CNS. Besides, the growth is 25.1% with SNB-19 CNS; 25.6% with U251 CNS; 39.3% with PC-3 prostate; -19.8% (active) in the experiment on SK-MEL-5 melanoma; 8.31% (active) in the experiment on UACC-62 melanoma; 29.6% in the experiment on SK-MEL-28 melanoma. For the same molecule, the growth in the experiment on SK-MEL-2 melanoma is 23%.
